Our source for the z-score and composite z-score values is PubChem BioAssay.

Experiment [1] in a line: optical density shifts of acrAB sulA E. coli – strain DRC41, OD650, 48 h, E. coli filamentation inducer project, primary screen (AID 1152).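 Further: E. coli MC1000 strain DRC41 lacking acrAB efflux pump and sulA.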 The note with it: higher = more signal, called active from +8 up or from −8 down.
A short description of experiment [2]: probe aLefty1 binding on compound microarray – biochemical, small-molecule microarray, 635/667 nm fluorescence, primary screen (AID 1153).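 Further: score merges spot fluorescence with signal-to-noise ratio from the scanned slide images.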 The following applies: higher = more signal.
Experiment [3] is described as follows: plasmodial surface anion channel blockers, osmotic lysis – cell-based, P. falciparum Indochina, OD700, 1 h, primary screen (AID 1154). The note with it: P. falciparum Indochina infected RBC osmotic lysis, higher = more signal, called active from +8 up or from −8 down.
Experiment [4] in a line: plasmodial surface anion channel blockers, osmotic lysis – cell-based, P. falciparum Indochina, OD700, 2 h, primary screen (AID 1155).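 Further: lysis reports solute entry through the parasite surface anion channel PSAC.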 The following applies: P. falciparum Indochina infected erythrocytes, higher = more signal, called active from +8 up or from −8 down.
Experiment [5] is described as follows: changes in parasitized red cell lysis, either direction – P. falciparum Indochina, OD700, 3 h, PSAC antagonist project, primary screen (AID 1156). The note with it: P. falciparum-infected erythrocytes, osmotic lysis, higher = more signal, called active from +8 up or from −8 down.
Experiment [6] in a line: plasmodial surface anion channel blockers, osmotic lysis – cell-based, P. falciparum Indochina, OD700, 18 h, primary screen (AID 1157). The note with it: P. falciparum Indochina infected erythrocytes, osmotic lysis OD700, 18 h; higher = more signal, called active from +8 up or from −8 down.
Experiment [7] can be described thus: S6 kinase pathway phospho-S6 level changes – cell-based, A549, cytoblot, luminescence, serum-stimulated, primary screen (AID 1158).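 Further: serum-stimulated A549 lung adenocarcinoma cells; signal is phosphorylated S6 detected by cytoblot immunostaining with HRP secondary.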 The following applies: 5 h, higher = more signal.
Experiment [8] concerns the target NADPH oxidase 2 (Homo sapiens) (UniProt P04839). The experiment in a line: compounds shifting NOX2 Amplex Red fluorescence – cell-based, HEK293-NOX2, PMA-stimulated, NOX inhibitor project, primary screen (AID 1159). Further: test concentration not given here. The following applies: 45 min, higher = more signal, called active from +8 up or from −8 down.
In experiment [9] the target is NADPH oxidase 4 (Homo sapiens) (UniProt Q9NPH5). The experiment in a line: compounds shifting NOX4 Amplex Red fluorescence – cell-based, HEK293-NOX4, tetracycline-induced, NOX inhibitor project, primary screen (AID 1160). The note with it: HEK293-NOX4, Amplex Red H2O2 fluorescence, 45 min; higher = more signal, called active from +8 up or from −8 down.
Chain of NADPH oxidase 4 (Homo sapiens) (Q9NPH5 whole entry, looked up): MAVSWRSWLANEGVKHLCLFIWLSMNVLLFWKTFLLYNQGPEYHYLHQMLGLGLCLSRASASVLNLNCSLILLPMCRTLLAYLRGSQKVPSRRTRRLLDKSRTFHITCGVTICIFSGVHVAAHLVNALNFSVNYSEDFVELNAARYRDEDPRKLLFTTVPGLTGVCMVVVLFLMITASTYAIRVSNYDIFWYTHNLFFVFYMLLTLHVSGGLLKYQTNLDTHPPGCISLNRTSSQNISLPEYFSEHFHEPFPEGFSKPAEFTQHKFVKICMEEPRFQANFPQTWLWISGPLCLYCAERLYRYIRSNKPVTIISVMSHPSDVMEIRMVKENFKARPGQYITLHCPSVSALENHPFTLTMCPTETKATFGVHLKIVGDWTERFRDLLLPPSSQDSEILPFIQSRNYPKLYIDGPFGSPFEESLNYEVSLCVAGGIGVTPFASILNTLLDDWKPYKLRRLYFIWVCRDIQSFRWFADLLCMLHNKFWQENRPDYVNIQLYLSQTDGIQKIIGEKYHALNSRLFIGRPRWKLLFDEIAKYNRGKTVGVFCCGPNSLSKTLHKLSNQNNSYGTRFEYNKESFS
Experiment [10] deals with NADPH oxidase 5 (Homo sapiens) (UniProt Q96PH1). The experiment in a line: compounds shifting NOX5 Amplex Red fluorescence – cell-based, HEK293-NOX5, NOX inhibitor project, primary screen (AID 1161). The note with it: HEK293-NOX5, ionomycin, 45 min, higher = more signal.
Chain of NADPH oxidase 5 (Homo sapiens) (Q96PH1 whole entry, looked up): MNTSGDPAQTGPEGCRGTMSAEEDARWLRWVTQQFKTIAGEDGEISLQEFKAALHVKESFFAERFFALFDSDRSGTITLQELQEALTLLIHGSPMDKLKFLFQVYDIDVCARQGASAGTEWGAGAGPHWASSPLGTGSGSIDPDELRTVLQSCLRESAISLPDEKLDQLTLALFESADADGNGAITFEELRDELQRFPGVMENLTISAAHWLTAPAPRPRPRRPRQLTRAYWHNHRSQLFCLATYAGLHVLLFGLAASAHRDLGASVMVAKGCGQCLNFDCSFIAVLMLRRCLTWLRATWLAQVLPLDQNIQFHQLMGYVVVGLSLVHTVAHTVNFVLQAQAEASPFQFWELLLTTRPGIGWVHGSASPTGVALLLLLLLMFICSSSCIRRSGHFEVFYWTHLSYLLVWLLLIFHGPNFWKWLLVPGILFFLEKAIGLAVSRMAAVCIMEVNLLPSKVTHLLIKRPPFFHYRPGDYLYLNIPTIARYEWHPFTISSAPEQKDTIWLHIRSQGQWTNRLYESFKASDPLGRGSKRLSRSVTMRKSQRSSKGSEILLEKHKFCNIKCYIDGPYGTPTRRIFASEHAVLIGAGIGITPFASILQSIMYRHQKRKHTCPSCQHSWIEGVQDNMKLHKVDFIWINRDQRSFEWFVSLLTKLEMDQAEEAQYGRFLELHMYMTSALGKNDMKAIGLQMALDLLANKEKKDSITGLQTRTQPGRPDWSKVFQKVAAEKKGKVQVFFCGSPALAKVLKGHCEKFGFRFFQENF
Experiment [11] can be described thus: compound effects on lung adenocarcinoma cell viability – A549, calcein-AM fluorescence, 48 h, basal, profiling panel (AID 1162). Further: test concentration not given here. The note with it: higher = more signal.
Experiment [12] can be described thus: compound effects on differentiated 3T3-L1 adipocyte viability – cell-based, 3T3-L1 adipocytes, calcein-AM fluorescence, 48 h, basal, profiling panel (AID 1163). Further: test concentration not given here. The note with it: 3T3-L1 adipocytes viability, higher = more signal.
Experiment [13] can be described thus: compound effects on hepatocellular carcinoma cell viability – HepG2, calcein-AM fluorescence, 48 h, basal, profiling panel (AID 1164). Further: test concentration not given here. The following applies: higher = more signal.
Experiment [14] in a line: compound effects on multiple myeloma cell viability – MM1S, calcein-AM fluorescence, 48 h, basal, profiling panel (AID 1165).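 Further: viability of MM1S multiple myeloma cells under basal unstimulated conditions; test concentration not given here.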 The following applies: higher = more signal.
Experiment [15] is described as follows: calcein-AM signal in unstimulated myeloma cells – cell-based, calcein-AM fluorescence, 48 h, PK04 Diversity Set, profiling panel (AID 1166).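 Further: cells grown under basal conditions without added stimulus; test concentration not given here.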 The note with it: RPMI8226 myeloma viability, higher = more signal.
The nature of experiment [16]: JC-1 mitochondrial signal, unstimulated HepG2 cells – cell-based, JC-1 fluorescence, 24 h, 100 nL compound, profiling panel (AID 1167). Further: test concentration not given here. The following applies: HepG2 mitochondrial potential, higher = more signal.
Experiment [17] can be described thus: JC-1 mitochondrial signal, unstimulated adipocytes – cell-based, JC-1 fluorescence, 3T3-L1 adipocytes, 24 h, 100 nL compound, profiling panel (AID 1168). Further: test concentration not given here. The following applies: JC-1 mitochondrial fluorescence, higher = more signal, called active from +8 up or from −8 down.
The nature of experiment [18]: JC-1 mitochondrial signal, unstimulated myeloma cells – cell-based, JC-1 fluorescence, RPMI8226, 24 h, 100 nL compound, profiling panel (AID 1169). Further: test concentration not given here. The note with it: JC-1 mitochondrial potential fluorescence, higher = more signal.
The nature of experiment [19]: JC-1 mitochondrial signal, unstimulated MM1S myeloma – cell-based, JC-1 fluorescence, 24 h, 100 nL compound, profiling panel (AID 1170). Further: test concentration not given here. The note with it: MM1S mitochondrial potential, higher = more signal.
Experiment [20] can be described thus: resazurin metabolic signal in A549 cells – cell-based, resazurin fluorescence, 24 h, PK04 Diversity Set, profiling panel (AID 1171). Further: test concentration not given here. The following applies: A549 viability, higher = more signal, called active from +8 up or from −8 down. (In general: Resazurin is reduced to fluorescent resorufin, in cell work by metabolically active cells.)

Calls of active or inactive are those of the source.

Chain of NADPH oxidase 2 (Homo sapiens) (P04839 whole entry, looked up): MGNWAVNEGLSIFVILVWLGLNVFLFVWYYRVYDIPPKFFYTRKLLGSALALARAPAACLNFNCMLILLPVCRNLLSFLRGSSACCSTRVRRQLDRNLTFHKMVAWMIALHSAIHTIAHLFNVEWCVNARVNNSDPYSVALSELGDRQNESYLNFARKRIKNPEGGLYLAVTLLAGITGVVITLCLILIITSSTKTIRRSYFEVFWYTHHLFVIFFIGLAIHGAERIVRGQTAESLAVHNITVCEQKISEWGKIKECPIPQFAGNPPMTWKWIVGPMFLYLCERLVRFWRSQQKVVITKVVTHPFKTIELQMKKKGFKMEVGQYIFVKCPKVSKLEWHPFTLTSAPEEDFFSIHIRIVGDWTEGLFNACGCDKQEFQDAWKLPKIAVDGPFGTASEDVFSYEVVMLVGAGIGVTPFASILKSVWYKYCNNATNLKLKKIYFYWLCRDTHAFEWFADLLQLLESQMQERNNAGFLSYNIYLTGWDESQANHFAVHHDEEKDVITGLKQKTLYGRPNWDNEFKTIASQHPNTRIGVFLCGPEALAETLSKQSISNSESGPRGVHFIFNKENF

Regarding `CC(C)(C)OC(=O)CC[C@@]1(C(=O)O)N=C(c2ccc(OCCCO)cc2)O[C@@H]1c1ccccc1CN=[N+]=[N-]`, the z-score in [1] is 0.648 (inactive); in [3], 24.5 (active); in experiment [4], 10 (active); in [5], -0.0836 (inactive); in experiment [6], 1.53 (inactive); in experiment [7], 0.0274. In addition, the z-score is 0.716 (inactive) in experiment [8]; 0.691 (inactive) in experiment [9]; 1.53 in experiment [10]; 0.824 in experiment [11]; -0.0107 in [12]; 0.0885 in experiment [13]. In addition, the z-score in [14] was 0.131; in experiment [15], 0.813; in [16] it was -0.0553; in [17], -0.913 (inactive); in experiment [18], -0.411; in experiment [19], -0.579. Further, the z-score in experiment [20] was 10.4 (active). Further, the composite z-score in experiment [2] was determined as 0.479.

For the compound `COC(=O)[C@H](Cc1ccccc1)N1CC(/C=C/C2CC2)=C[C@@H]1[C@@H](O)Cc1ccccc1`, the z-score in [1] was 0.974 (inactive); in experiment [3], 1.97 (inactive); in experiment [4], 0.189 (inactive); in experiment [5] it was -0.427 (inactive); in experiment [6], 0.401 (inactive); in experiment [7], 0.306. Moreover, the z-score in [8] was -0.193 (inactive); in experiment [9], 0.058 (inactive); in [10], 0.424; in experiment [11], 0.56; in experiment [12], -0.0766; in experiment [13], 0.942. For the same compound, the z-score in experiment [14] is -3.21; in [15], -3.07; in [16], -0.0594; in experiment [17], 0.427 (inactive); in [18] it was -1.04; in [19] it was -2.45. The z-score in [20] was 0.73 (inactive). For the same compound, the composite z-score in [2] came out at 0.0082.

For the compound `O=C1O[C@H](c2ccccc2)[C@H](c2ccccc2)N2[C@H]1[C@@H](C(=O)O)[C@]1(C(=O)Nc3ccccc31)[C@H]2c1ccc(O)cc1`, the z-score in experiment [1] is -0.611 (inactive); in experiment [3], 1.26 (inactive); in [4] it was 0.789 (inactive); in experiment [5] it was -0.236 (inactive); in experiment [6] it was 0.678 (inactive); in [7], 0.374. In addition, the z-score in experiment [8] was -0.295 (inactive); in experiment [9], -0.697 (inactive); in [10], 1.31; in [11], 0.29; in experiment [12], -0.268; in experiment [13], -0.733. Moreover, the z-score in experiment [14] was 0.0137; in [15], 0.605; in experiment [16], -1.33; in experiment [17], -1.43 (inactive); in [18], 0.73; in [19], 0.0818. Further, the z-score in experiment [20] is 0.769 (inactive). This compound also returned a composite z-score in experiment [2] of -0.0501.

Regarding `COCCCNC(=O)[C@@]1(Sc2ccc(C)cc2)CC(=O)N(C2Cc3ccccc3C2)[C@@H]1c1ccc(CO)cc1I`, the z-score in experiment [1] was -0.713 (inactive); in experiment [3], 4.51 (inactive); in [4], 0.427 (inactive); in experiment [5] it was -0.23 (inactive); in experiment [6], -0.0133 (inactive); in experiment [7], 0.224. Besides, the z-score in experiment [8] was 2.2 (inactive); in [9] it was -1.15 (inactive); in [10], 1.23; in [11], -0.126; in experiment [12] it was -0.175; in experiment [13] it was -0.65. Moreover, the z-score was -2.45 in experiment [14]; -2.27 in [15]; -0.188 in experiment [16]; -0.0568 (inactive) in experiment [17]; -0.294 in experiment [18]; -1.34 in [19]. The z-score in experiment [20] is -0.3 (inactive). The composite z-score in [2] is -0.0366.

In the case of `COCCOC(=O)N1C(=O)[C@@]2(c3cc(C#Cc4ccc(OC)cc4)ccc31)[C@H](C(=O)N1CCCCCCC1)[C@H]1C(=O)O[C@H](c3ccccc3)[C@H](c3ccccc3)N1[C@@H]2c1ccc(O)cc1`, the z-score in [1] is 0.785 (inactive); in [3], 1.04 (inactive); in experiment [4] it was -0.134 (inactive); in [5], -0.318 (inactive); in [6], -0.518 (inactive); in experiment [7], 1.27. Besides, the z-score in experiment [8] was -0.76 (inactive); in [9], -0.951 (inactive); in [10], -1.4; in experiment [11] it was -0.938; in [12], 1.07; in experiment [13], -0.618. The z-score in [14] was -0.26; in [15], -0.943; in experiment [16] it was -0.73; in experiment [17] it was 0.88 (inactive); in experiment [18] it was -0.0794; in [19], -0.559. For the same compound, the z-score in experiment [20] is 0.545 (inactive). The compound further returned a composite z-score in experiment [2] of 1.58.
